This is a sample that favours compounds with a hit; in the whole collection about 6% have one here.
Tau fluor counter: Counterscreen qHTS for Inhibitors of Tau Fibril Formation, Fluorescence Polarization | tau K18 P301L Alexa594 fluorescence, heparin fibrillization | Potency, µM (doses to about 57.7 µM) | 0.93% of 280,000 active | AID 1463, 2008; further: nearly all actives have a fitted effect of over 55% in size
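Human K18 P301L tau (15 uM unlabeled plus 0.24 uM Alexa 594-labeled, final) in 100 mM sodium acetate pH 7 was mixed with compound and 20 uM heparin and incubated 6 hr at 37 C.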
Tau FP inhib: qHTS for Inhibitors of Tau Fibril Formation, Fluorescence Polarization. Microtubule-associated protein tau (Homo sapiens), P10636. K18 P301L tau heparin fibrillization, Alexa594 FP, 6 h. Potency, µM (highest dose often 57.7 µM), most hits filed as inhibitors. 0.39% of 280,000 active. AID 1468, 2008; further: nearly all actives have a fitted effect of over 55% in size
Target sequence (P10636 561-689 P618L limits assumed): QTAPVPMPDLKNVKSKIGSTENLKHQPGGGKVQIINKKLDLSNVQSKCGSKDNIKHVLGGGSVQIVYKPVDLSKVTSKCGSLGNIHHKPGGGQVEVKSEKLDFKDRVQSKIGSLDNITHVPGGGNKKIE
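Human tau K18 […] P301L fragment, 15 uM unlabeled plus 0.24 uM Alexa 594-labeled tau (final), with compound and 20 uM heparin in 100 mM sodium acetate pH 7; 6 hr at 37 C, then Alexa 594 FP read.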
Tau fibril ThT: qHTS for Inhibitors of Tau Fibril Formation, Thioflavin T Binding; Microtubule-associated protein tau (Homo sapiens), P10636; Potency, µM (doses to about 57.4 µM), hits mostly inhibitors; 2.1% of 270,000 active; recombinant tau K18 P301L (four-repeat tau fragment), heparin-induced fibrillization, ThT fluorescence; further: nearly all actives have a fitted effect of over 55% in size
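Heparin-induced (20 uM) aggregation of recombinant human K18 P301L tau, 15 uM unlabeled with 0.24 uM labeled, pH 7 acetate buffer, 6 hr at 37 C with compound. Fibrils quantified by 30 uM ThT fluorescence after 1 hr ambient incubation.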
VDR inhibitor: Inhibitors of the vitamin D receptor (VDR): qHTS; Potency, µM, hits mostly inhibitors; Vitamin D3 receptor (Homo sapiens), P11473; VDR-SRC2-3 peptide fluorescence polarization, 2 h; 0.93% of 400,000 active
Target sequence (P11473 whole entry, looked up): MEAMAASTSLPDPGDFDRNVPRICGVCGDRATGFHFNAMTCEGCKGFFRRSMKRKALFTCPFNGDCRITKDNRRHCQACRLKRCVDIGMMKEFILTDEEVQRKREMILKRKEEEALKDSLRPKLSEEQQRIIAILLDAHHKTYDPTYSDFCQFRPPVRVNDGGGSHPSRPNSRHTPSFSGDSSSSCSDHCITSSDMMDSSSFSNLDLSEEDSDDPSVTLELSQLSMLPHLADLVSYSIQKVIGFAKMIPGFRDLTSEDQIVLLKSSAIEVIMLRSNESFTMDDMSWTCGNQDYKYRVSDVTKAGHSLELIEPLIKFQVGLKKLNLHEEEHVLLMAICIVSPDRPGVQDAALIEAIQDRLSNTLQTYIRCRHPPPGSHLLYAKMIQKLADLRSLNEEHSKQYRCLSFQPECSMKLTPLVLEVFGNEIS
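VDR–SRC2-3 interaction, FP format. Cmpds 23 nl via pintool, brief spin, 2 h ambient incubation.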
PLK1 PBD inh: qHTS for Inhibitors of PLK1-PDB (polo-like kinase 1 - polo-box domain): Primary Screen; Serine/threonine-protein kinase PLK1 (Homo sapiens), P53350; Plk1 PBD binding of FITC phosphopeptide, fluorescence polarization; Potency, µM, most hits filed as inhibitors; 2.8% of 360,000 active; AID 720504, 2013; further: series mostly up to about 57 µM; nearly all actives have a fitted effect of over 65% in size
Sfp PPTase inh: qHTS Assay for Inhibitors of Bacillus subtilis Sfp phosphopantetheinyl transferase (PPTase) | AID 1490, 2009 | Potency, µM, most hits filed as inhibitors | Biochemical Sfp PPTase activity, qHTS | 4'-phosphopantetheinyl transferase ffp (Bacillus subtilis), Q9F4F7 | 3.5% of 310,000 active;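 further: the enzyme is Sfp with the accession as filed and its product quenches rhodamine fluorescence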
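Compounds were incubated with enzyme (final 15 nM) for 15 min at room temperature before substrate addition started the reaction. Fluorescence at 525 nm excitation, 598 nm emission was recorded immediately and after 30 minutes.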
Hits are given with their value; 0 = inactive; ? = inconclusive; - = no result given; ! = not confirmed by another sample; [ ] = remark or other dose. The call rests on the fitted dose curve; in most records, active means well fitted curve in the direction sought with a large enough effect; inconclusive means small, poorly fitted or top-dose-only effect, or another doubt; inactive means no such curve, though single readings can be large; an effect the other way counts as inactive or inconclusive.

SMILES	Tau fluor counter	Tau FP inhib	Tau fibril ThT	VDR inhibitor	PLK1 PBD inh	Sfp PPTase inh
CCCCNC(=O)c1ccc2nc(-c3ccco3)c(-c3ccco3)nc2c1	?	?	16µM	79µM	21µM	32µM
CNc1nc(-c2ccc3c(c2)CCN3C(=O)CC(C)(C)C)c(C)s1	0[2.34 µM]	0	0	0	?	0
Cc1cccc(NC(=O)c2sc3nc(N4CCOCC4)c4c(c3c2N)CC(C)(C)OC4)c1	0	0	0	0	-	-
O=C(Cc1ccccc1[N+](=O)[O-])NCc1ccco1	0	0	0	0	0	50µM
CC1(C(=O)NS(=O)(=O)c2cccc(Cl)c2)CCN1C(=O)C1CCCCC1 (stereo not given)	-	-	-	-	0	-
Cc1[nH][nH]c(=O)c1C(c1ccc(-c2ccc(Cl)c(C(=O)O)c2)o1)c1c(C)[nH][nH]c1=O	0	?	10µM	40µM	?	0
N#C/C(=C/c1ccncc1)c1nc2ccccc2s1	0	0	?	71µM	0	0
CCc1cccc(C)c1NC(=O)COC(=O)CNS(=O)(=O)/C=C/c1ccccc1	0	0	0	0	0	0
CC[C@]12c3[nH]c4ccc(Cl)cc4c3CCN1C(=O)[C@@H](CC(=O)NCCCn1ccnc1)C[C@@H]2C(=O)N1CCN(C(=O)c2ccco2)CC1	-	-	-	0	0	-
Cc1cccc(CN2CCC(Oc3ccc(C(=O)N4CCCCC4)cc3)CC2)c1	-	-	-	0	0	0
CC(=O)C1=C(C)NC(SCC(=O)c2ccccc2)=C(C#N)C1c1ccco1 (stereo not given)	?	0	22.4µM	-	-	56.2µM
O=C(O)c1ccc(S(=O)(=O)/N=C2\C=C(Nc3ccccc3F)C(=O)c3ccccc32)cc1	-	-	-	32µM	30µM	?
Cn1c(=O)c2[nH]c(-c3ccccc3)c(O)c2n(C)c1=O	0	?	?	0	27µM	14µM
O=C(/C=C/c1ccco1)c1ccc(NC(=O)C23CC4CC(CC(C4)C2)C3)cc1	0	0	?	?	0	3.5µM
CCCc1cc(=O)[nH]c2nnc(SCC(=O)Nc3cc(C)on3)n12	-	-	-	0	0	-
COC(=O)CSc1nc(SC)nc2c1sc1nc(-c3ccco3)c3c(c12)CC(C)(C)OC3	-	-	-	0	0	-
COc1ccc(C2Nc3ccccc3C(=O)N2Cc2ccccc2)cc1COc1ccc([N+](=O)[O-])c(C)c1 (stereo not given)	-	-	-	0	-	-
CC(=O)c1c(C)[nH]c(C(=O)Nc2nc(-c3ccc(-c4ccccc4)cc3)cs2)c1C	?	40µM	0	0	0	0
CC1=C(C(=O)OCC(C)C)C(c2ccc(Br)s2)NC(=O)N1 (stereo not given)	0	0	0	0	0	0
COC(=O)c1sc(NC(=S)NNC(=O)c2c(Br)c(C)nn2C)c(C(=O)OC)c1C	-	-	-	0	27µM	0
NC(=S)n1[nH]c(-c2ccc([N+](=O)[O-])cc2)c(N=Nc2ccc(Cl)cc2)c1=O	?	0	4µM	0	?	0
COc1cc(/C=N/NC(=O)c2ccncc2)c([N+](=O)[O-])cc1OC	-	-	-	0	0	0
COc1cccc(-c2nc(SCC(=O)NC3CCCC3)c(-c3ccc(C)cc3)[nH]2)c1	11.2µM[quencher]	?	0	0	-	-
COc1ccc(NS(=O)(=O)c2ccc3nc(-c4ccccc4)[nH]c3c2)cc1	?	?	0	0	-	-
Cc1ccc(OCC(=O)Sc2ccc(C)cc2)cc1	0	0	?	44.7µM	5.97µM	0
SMILES	Tau fluor counter	Tau FP inhib	Tau fibril ThT	VDR inhibitor	PLK1 PBD inh	Sfp PPTase inh
Cc1nc2sc(C(c3ccco3)N3CCN(c4cccc(Cl)c4)CC3)c(O)n2n1 (stereo not given)	0	0	0	0	0	0
Cc1cccnc1Nc1nc(-c2ccccc2)cs1	-	-	-	0	0	50.1µM
Clc1cccc(-c2ccc(C=Nc3ccc(N4CCOCC4)cc3)o2)c1Cl	?	0	12.6µM	?	0	?
COC(=O)c1ccc(-n2c(/C=C\c3cccc(Br)c3)nc3ccccc3c2=O)cc1	0	0	0	0	-	-
Cc1oc(-c2ccc(Cl)cc2)nc1Cn1c(=O)cc(C)c2c(C)nn(-c3cccc(F)c3)c21	0	0	0	0	-	-
CCOC(=O)c1nc(Nc2ccc(C(=O)OCC(C)C)cc2)c2ccccc2n1	?	?	0	0	-	-
Cc1ccc(S(=O)(=O)N2CCCC2)cc1C(=O)Nc1ccc(-n2cnnn2)cc1	-	-	-	0	0	-
O=C(O)c1ccc(/C=C2\SC(=S)N(NC(=O)c3ccccc3)C2=O)cc1	-	-	-	0	0	0
COc1cc(CNCc2ccccc2)cc(Cl)c1OC	0	0	0	0	0	0
CC1=C(\C=C/C(C)=C/C=C\C(C)=C\C(=O)O)C(C)(C)CCC1	0	?	31.6µM!	17.8µM	-	0
CCOC(=O)c1sc(NC(=O)CSc2n[nH]c(-c3ccccc3)n2)c(C#N)c1C	?	?	?	0	3.8µM	7.1µM
CCOC(=O)c1ccccc1NC(=O)N1CC(C)Oc2ccc(C)cc21 (stereo not given)	2.82µM[quencher]	?	0	0	-	-
Cc1ccccc1C(NC(=O)C1CCN(Cc2ccc(Oc3ccccc3)cc2)CC1)c1ccsc1 (stereo not given)	-	-	-	-	0	-
COc1ccc(NC(=O)CSc2nc(-c3cccc(C)c3)[nH]c2-c2ccccc2)cc1OC	8.9µM[quencher]	0	?	0	-	-
CCOC(=O)C(=O)Nc1sc(C(=O)N(CC)CC)c(C)c1C#N	0	0	0	0	0	0
COc1nc2ccccc2nc1CCC(=O)O	0	0	0	0	30µM	0
CCc1ccc(S(=O)(=O)/N=C2\C=C(NS(=O)(=O)c3ccccc3)C(=O)c3ccccc32)cc1	-	-	-	?	21µM	0
CCCCCCCn1c2c(c(=N)c3ccccc31)CCC2	0	0	0	0	0	50.1µM
O=P(O)(O)OP(=O)(O)OP(=O)(O)O	-	-	-	0	-	0
COC(=O)c1ccc(NC(=O)CSc2ccc(-c3sc(-c4ccccc4)nc3C)nn2)cc1	?	0	?	0	-	-
CCN1C(=O)/C(=C2/C=CC=CN2C)OC1=S	0	0	0	0	0	0
Cc1cc(C=C2C(=O)c3ccccc3C2=O)c(C)n1-c1ccc(C(=O)O)cc1	0	0	14µM	0	0	?
Oc1ccc(-c2nc3ccccn3c2Nc2ccc3c(c2)OCCO3)cc1	?	0	?	0	-	-

Screening results from PubChem BioAssay.
